This is an account of results in PubChem BioAssay (NCI).

The panel holds about 83,000 compounds, 20% with a hit somewhere; the sample as a whole holds those more often.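 Negative percent growth values reflect cell death: -40 means 40% of the cells present at the start died, and -100 means all died.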 Unmarked numbers belong to inactive results. Calls of active or inactive are those of the source. Rule for the calls: active = growth percent below 10; inactive = the rest.

Among the test systems are HCT-15 colon; HT29 colon; SNB-75 CNS; SNB-19 CNS; U251 CNS; PC-3 prostate; SK-MEL-5 melanoma; UACC-62 melanoma; LOX IMVI melanoma; SK-MEL-28 melanoma.
Experiment in all cases: NCI-60 one-dose screen, 48 h (100 = growth as untreated, 0 = no growth, -100 = all killed)
What all share (conditions): 10 µM unless noted

Take `Cc1n(Cc2ccc3ccccc3c2)cc[n+]1Cc1ccc2ccccc2c1`: the growth in the experiment with HCT-15 colon is 85.3%; in the experiment on HT29 colon, 1.25% (active); in the experiment on SNB-75 CNS, 1.07% (active); in the experiment with SNB-19 CNS, 2.02% (active); in the experiment on U251 CNS, 8.17% (active); in the experiment with PC-3 prostate it was 14.1%. Moreover, the growth with SK-MEL-5 melanoma is -92% (active); with UACC-62 melanoma, -40.3% (active); in the experiment on LOX IMVI melanoma, -75% (active); with SK-MEL-28 melanoma, -11.6% (active).
Consider `CC(=O)c1ccc(NS(=O)(=O)c2ccc([N+](=O)[O-])cc2)cc1`, for which the growth in the experiment on HCT-15 colon was 95.2%; in the experiment on HT29 colon, 108%; with SNB-75 CNS, 97.7%; in the experiment with SNB-19 CNS, 87.9%; in the experiment with U251 CNS, 103%; in the experiment on PC-3 prostate it was 93.1%. Further, the growth was 96.9% in the experiment with SK-MEL-5 melanoma, 75.1% with UACC-62 melanoma, 98.8% in the experiment with LOX IMVI melanoma and 123% with SK-MEL-28 melanoma.
For `CCCCCCCCCCOC(C)=O`, the growth was 107% in the experiment with HCT-15 colon; 106% with HT29 colon; 80.7% in the experiment with SNB-75 CNS; 108% in the experiment on SNB-19 CNS; 108% in the experiment with U251 CNS; 93.4% with PC-3 prostate. Also, the growth was 107% with SK-MEL-5 melanoma, 103% in the experiment on UACC-62 melanoma, 108% with LOX IMVI melanoma and 110% in the experiment with SK-MEL-28 melanoma.
Consider `O=C1NC(=O)/C(=C/c2ccc(Cl)cc2Cl)N1`, for which the growth was 103% with HCT-15 colon; 121% with HT29 colon; 83.7% with SNB-75 CNS; 107% with SNB-19 CNS; 102% in the experiment with U251 CNS; 96.5% in the experiment on PC-3 prostate. The growth in the experiment on SK-MEL-5 melanoma was 108%; with UACC-62 melanoma, 102%; in the experiment with LOX IMVI melanoma it was 97.3%; in the experiment with SK-MEL-28 melanoma, 109%.
As for `Cc1cnc2nc(-c3ccc(N(C)C)cc3)cn2c1`, the growth in the experiment with HCT-15 colon is 107%; with HT29 colon, 112%; in the experiment with SNB-75 CNS, 133%; with SNB-19 CNS it was 107%; in the experiment with U251 CNS, 110%; with PC-3 prostate, 121%. In addition, the growth was 99.4% with SK-MEL-5 melanoma, 96% in the experiment with UACC-62 melanoma, 106% in the experiment with LOX IMVI melanoma and 123% with SK-MEL-28 melanoma.
`CC(C)Cn1cnc2c(NCn3nc(-c4cc(Cl)cc(Cl)c4Cl)n(/N=C/c4ccc(Cl)cc4)c3=S)nc3ccccc3c21`: the growth with HCT-15 colon is 91.1%; with HT29 colon it was 91.1%; in the experiment on SNB-75 CNS it was 90.5%; with SNB-19 CNS, 108%; in the experiment with U251 CNS, 86.6%; with PC-3 prostate, 83.6%. The growth in the experiment with SK-MEL-5 melanoma was 57.2%; in the experiment with UACC-62 melanoma it was 72%; in the experiment on LOX IMVI melanoma, 74.4%; in the experiment with SK-MEL-28 melanoma, 112%.
As to `CN(C)c1ccc(-n2nc3ccccc3n2)cc1`, the growth is 108% in the experiment with HCT-15 colon; 111% with HT29 colon; 108% in the experiment on SNB-75 CNS; 98.6% with SNB-19 CNS; 95.5% in the experiment on U251 CNS; 101% in the experiment on PC-3 prostate. Also, the growth was 75.2% with SK-MEL-5 melanoma, 81.1% in the experiment on UACC-62 melanoma, 93.8% with LOX IMVI melanoma and 126% in the experiment on SK-MEL-28 melanoma.
Take `O=C(/C=C/c1ccc([N+](=O)[O-])cc1)c1ccc2c3c(cccc13)CC2`: the growth was 59.5% with HCT-15 colon; 77.2% in the experiment on HT29 colon; 89% in the experiment with SNB-75 CNS; 82.6% in the experiment on SNB-19 CNS; 13.7% with U251 CNS; 52.9% with PC-3 prostate. Also, the growth was 97.8% in the experiment with SK-MEL-5 melanoma, 80.2% with UACC-62 melanoma, 67.6% in the experiment on LOX IMVI melanoma and 63.9% in the experiment on SK-MEL-28 melanoma.
For the molecule `COc1cnc2c(c1)C(=O)c1c-2n(CCCN2CCNCC2)c(=O)c2cc(F)ccc12`, the growth with HCT-15 colon was 2.48% (active); in the experiment on HT29 colon, -42.1% (active); in the experiment with SNB-75 CNS, -7.98% (active); in the experiment with SNB-19 CNS, 18.3%; in the experiment on U251 CNS, 2.03% (active); with PC-3 prostate, 22.8%. In addition, the growth is -88.5% (active) in the experiment on SK-MEL-5 melanoma, -0.448% (active) in the experiment on UACC-62 melanoma, -86.8% (active) in the experiment on LOX IMVI melanoma and -60.5% (active) with SK-MEL-28 melanoma.
Regarding `CC1C(C)N(C(=O)CCl)c2ccccc2N1C(=O)CCl` (stereo not given), the growth is -83.4% (active) in the experiment with HCT-15 colon; -73.5% (active) with HT29 colon; -99.4% (active) in the experiment on SNB-75 CNS; 8.21% (active) with SNB-19 CNS; -93.4% (active) in the experiment with U251 CNS; -36.6% (active) with PC-3 prostate. Further, the growth was -70.4% (active) in the experiment with SK-MEL-5 melanoma, -76.8% (active) in the experiment with UACC-62 melanoma, -81.2% (active) with LOX IMVI melanoma and -45.9% (active) in the experiment on SK-MEL-28 melanoma.
On to `CCOC(=O)c1sc(NC(=O)COc2cccc(/C=C3\CCc4cc(OC)ccc4C3=O)c2)nc1C`, for which the growth with HCT-15 colon was 56.5%; in the experiment with HT29 colon, 39.6%; with SNB-75 CNS it was 99.3%; in the experiment on SNB-19 CNS it was 58.4%; with U251 CNS, 41.1%; in the experiment with PC-3 prostate it was 48.9%. Further, the growth with SK-MEL-5 melanoma is 44.1%; in the experiment with UACC-62 melanoma it was 60.8%; with LOX IMVI melanoma, 48.8%; in the experiment with SK-MEL-28 melanoma, 103%.
In the case of `Cc1ccc(S(=O)(=O)NCCN2c3nc4ccccc4cc3Sc3cc4ccccc4nc32)cc1`, the growth with HCT-15 colon was 103%; in the experiment with HT29 colon, 56.1%; with SNB-75 CNS, -13% (active); in the experiment with SNB-19 CNS, 64.3%; with U251 CNS, 34.4%; with PC-3 prostate, 77.3%. Further, the growth in the experiment on SK-MEL-5 melanoma is 82.7%; in the experiment on UACC-62 melanoma it was 66.9%; in the experiment on LOX IMVI melanoma, 66.5%; in the experiment with SK-MEL-28 melanoma, 87.8%.
Regarding `CCOC(=O)OCC(=O)[C@@]1(O)CC[C@H]2[C@@H]3CCC4=CC(=O)CC[C@]4(C)[C@H]3[C@@H](O)C[C@@]21C`, the growth was 105% in the experiment with HCT-15 colon; 103% in the experiment with HT29 colon; 119% in the experiment with SNB-75 CNS; 96.4% with SNB-19 CNS; 103% in the experiment with U251 CNS; 92% in the experiment on PC-3 prostate. In addition, the growth in the experiment with SK-MEL-5 melanoma is 98.2%; in the experiment with UACC-62 melanoma, 87.6%; in the experiment on LOX IMVI melanoma it was 89.8%; with SK-MEL-28 melanoma it was 110%.
In the case of `O=C(/C=C/c1ccc(C(F)(F)F)cc1)c1ccc(Nc2nc(NCCO)nc(NCCO)n2)cc1`, the growth was 45.5% with HCT-15 colon; 5.46% (active) in the experiment with HT29 colon; 55.8% in the experiment on SNB-75 CNS; 56.7% in the experiment on SNB-19 CNS; -21.2% (active) with U251 CNS; 48.7% in the experiment on PC-3 prostate. In addition, the growth is 76.5% in the experiment on SK-MEL-5 melanoma, 79.1% with UACC-62 melanoma, -44.2% (active) in the experiment on LOX IMVI melanoma and 94.9% in the experiment on SK-MEL-28 melanoma.
As for `O=C1/C(=C\c2coc3ccccc3c2=O)c2ccccc2N1c1c(Cl)cccc1Cl`, the growth is 24.7% in the experiment with HCT-15 colon; 47.6% in the experiment with HT29 colon; 62.7% with SNB-75 CNS; 62.6% in the experiment with SNB-19 CNS; 36% with U251 CNS; 31.8% in the experiment on PC-3 prostate. For the same molecule, the growth in the experiment on SK-MEL-5 melanoma is 20.3%; with UACC-62 melanoma, 36.6%; in the experiment on LOX IMVI melanoma, 37.1%; with SK-MEL-28 melanoma, 47.3%.
Turning to `NS(=O)(=O)c1cc(C2(O)NC(=O)c3ccccc32)ccc1Cl` (stereo not given), the growth is 104% in the experiment on HCT-15 colon; 98.4% in the experiment with HT29 colon; 91.4% in the experiment on SNB-75 CNS; 104% in the experiment with SNB-19 CNS; 103% in the experiment on U251 CNS; 91.7% with PC-3 prostate. The growth in the experiment with SK-MEL-5 melanoma was 115%; in the experiment on UACC-62 melanoma it was 103%; with LOX IMVI melanoma, 98.8%; in the experiment with SK-MEL-28 melanoma, 116%.
